# From PubChem BioAssay AID372 (MTDP, 2006)
# The campaign covered roughly 100,000 compounds. About 770 (0.77%) were called active. The sample holds actives, similar compounds and a random draw of the others, so the mix is not that of the screen. A number with no mark means an inactive call. Cut-off read from the data, not from the text of the source: active = inhibition above about 50%; inactive = the rest.
# Target: Gag-Pol polyprotein (Human immunodeficiency virus type 1 group M subtype B (isolate HXB2)) (UniProt P04585)
# Test: RNase H inhibition, HIV 1 Gag Pol polyprotein, FRET biochemical assay, screening (AID 372)
# Conditions: HIV-1 RT RNase H, FRET RNA/DNA substrate fluorescence; at 10 µM; active compounds read high
row,SMILES,inhibition
1,CC(=O)Oc1ccc(C(=O)Nc2ccc(C)cc2C(=O)O)cc1,4%
2,COc1ccc(OC)c(/C=C2/SC(=S)N(c3ccc(Cl)cc3)C2=O)c1,4%
3,COc1ccc(CNC(=O)c2ccc(Cl)c(Cl)c2)cc1,8%
4,COCCCNC(=O)COc1ccc(Cl)cc1C,10%
5,O=C1N=C(N2CCN(c3ccccc3)CC2)S/C1=C\c1ccc(OCc2ccccc2)cc1,1%
6,NC(N)=N/N=C/c1ccccc1OS(=O)(=O)c1ccccc1,0%
7,c1ccc(CNc2nc(-c3ccccc3)[n+](-c3ccccc3)s2)cc1,52% (active)
8,O=C(N/C(=C/c1cccc(Br)c1)C(=O)N1CCOCC1)c1ccccc1,5%
9,CC1CC(Nc2ccccc2)c2ccccc2N1 (stereo not drawn),0%
10,Clc1ccc(C2C=C(c3cccs3)Nc3nnnn32)cc1 (stereo not drawn),3%
11,Cc1ccc(-c2cc(=O)c3cc(Cl)ccc3o2)cc1,5%
12,O=C(NNc1nc(Nc2ccccc2)nc(N2CCOCC2)n1)Nc1ccc(Cl)cc1,72% (active)
13,O=C1C=CC(=O)N1c1cccc(Cl)c1,19%
14,CC(/C=C/c1ccco1)=N/NC(=O)COc1cccc(Cl)c1,14%
15,CCCCOC(=O)c1cccc(-c2ccc(/C=C3\C(=O)N(c4ccc(S(N)(=O)=O)cc4)N=C3C)o2)c1,39%
16,O=C1NC(=S)S/C1=C\c1ccc(N2CCCC2)cc1,54% (active)
17,COc1ccc(C2CC(=O)N(CCCN(C)C)C2)cc1 (stereo not drawn),2%
18,Cc1ccc(OCCn2c(=S)[nH]c3ccccc32)cc1,61% (active)
19,CCOC(=O)C1=C(C)N=c2s/c(=C\c3ccc(-c4cc(Cl)ccc4C)o3)c(=O)n2C1c1ccc(OC)cc1 (stereo not drawn),15%
20,Cc1ccccc1-c1nc2cc(NC(=O)Cc3ccc(Cl)cc3)ccc2o1,30%
21,O=C(Nc1ccc(O)cc1)c1ccc2c(c1)C(=O)N(c1ccccn1)C2=O,13%
22,O=S(NC1CCCCC1)C12CC3CC(CC(C3)C1)C2 (stereo not drawn),2%
23,O=C(N/N=C/c1ccc(O)cc1)c1ccc([N+](=O)[O-])cc1,0%

row,SMILES,inhibition
1,COC(=O)C(=C/C(C)=C/c1ccco1)C(=O)OC,1%
2,CCOc1cc(/C=C2\SC(N)=NC2=O)ccc1OCCOc1ccc(Cl)c(C)c1,30%
3,COc1ccc(C(=O)NC(=S)Nc2ccc(Br)cc2)cc1[N+](=O)[O-],0%
4,CCC(=O)Nc1ccc2nc(SCC(=O)Nc3ccc(C(C)=O)cc3)sc2c1,14%
5,CC(=O)Oc1ccc(/C=C2/N=C(c3cccc([N+](=O)[O-])c3)OC2=O)cc1,14%
6,Cc1ccc(NC(=O)C(=NNc2ccccc2)C(=O)Nc2ccc(C)cc2)cc1,0%
7,CCOc1ccc(NC(=S)NC(=O)/C=C/c2ccc(OC)c(OC)c2)c([N+](=O)[O-])c1,2%
8,COc1ccc(-c2ccccc2)cc1NCc1c2ccccc2cc2ccccc12,2%
9,O=C(Nc1ccccc1)c1c(NC(=S)Nc2ccccc2)sc2c1CCCC2,46%
10,COc1ccc(Nc2ccc(N)cc2)cc1,19%
11,CCN(CC)c1ccc(C(NC(C)=O)NC(C)=O)cc1,0%
12,O=C(NCc1cccnc1)c1cnn2c(C(F)(F)F)cc(-c3ccc4c(c3)OCO4)nc12,11%
13,Cc1sc(NC(=O)/C=C/c2ccc(Cl)cc2Cl)c(C(N)=O)c1C,26%
14,Cc1ccc2nc(-c3ccc(NC(=O)c4cccc(F)c4)cc3)sc2c1,43%
15,C=CCNC(=S)Nc1ccc2nc3c4ccccc4c4ccccc4c3nc2c1,24%
16,COc1ccc(C(=O)Nc2ccc(NC(=O)c3cc4ccccc4o3)c(OC)c2)cc1Br,6%
17,N#C/C(=C/c1ccc(Sc2ccccc2)o1)c1nc2ccccc2[nH]1,15%
18,Cc1ccc2nc(-c3ccc(NC(=O)/C=C/c4ccco4)cc3)oc2c1,11%
19,Cc1ccc(N=C(NO)C(=Nc2ccc(C)c(C)c2)NO)cc1C,23%
20,Cc1ccc(N2NC(=O)/C(=C/c3ccc(O)cc3)C2=O)cc1C,13%
21,CCOc1cccc(N2C(=O)NC(=O)/C(=C\c3cn(CC(=O)OC)c4ccccc34)C2=O)c1,0%
22,Cc1ccc(N2NC(=O)/C(=C/c3cc(I)cc(I)c3O)C2=O)cc1,0%
23,COc1cc(OC)cc(C(=O)Nc2cccc(-c3nc4ccccc4s3)c2)c1,5%

row,SMILES,inhibition
1,COc1cc(/C=C2\SC(=Nc3ccc(C)c(Cl)c3)NC2=O)ccc1C,56% (active)
2,Cc1ccc(S(=O)(=O)NC(=O)OC(c2ccccc2)C(F)(F)F)cc1 (stereo not drawn),0%
3,NC(=O)c1ccccc1NC(=O)c1cccc([N+](=O)[O-])c1,7%
4,COc1cc(OC)cc(C(=O)N2CCN(Cc3ccccc3[N+](=O)[O-])CC2)c1,6%
5,COc1ccc(CCN2C(=O)/C(=C\c3cccc4ccccc34)SC2=S)cc1OC,9%
6,O=C(Nc1ccc2nn(-c3ccc(F)cc3)nc2c1)c1ccc([N+](=O)[O-])cc1,16%
7,Cc1ccc(/C=C2\SC(=S)N(CCC(=O)Nc3ccc(S(N)(=O)=O)cc3)C2=O)cc1,57% (active)
8,Cc1cccc(/C=N/NC(=O)c2ccc(O)c(O)c2)c1,56% (active)
9,O=C(N1CCN(C(c2ccccc2)c2ccccc2)CC1)C12CC3CC(CC(C3)C1)C2,25%
10,Cc1ccc(N(CC(=O)NC2CCCCC2)S(=O)(=O)c2ccc(F)cc2)cc1,56% (active)
11,CC(=O)C1=C(O)C(=O)N(c2ccc(Br)cn2)C1c1ccc([N+](=O)[O-])cc1 (stereo not drawn),0%
12,O=C(COc1ccc(Cl)cc1)Nc1ncc(S(=O)(=O)c2ccc([N+](=O)[O-])cc2)s1,12%
13,CCOc1ccccc1N=C1C(=O)Nc2ccc([N+](=O)[O-])cc21,2%
14,Cc1cc(C)c2c(=O)[nH]c(SCC(=O)c3ccc(Br)cc3)nc2n1,20%
15,NC1=NC(=O)/C(=C/c2cc(Br)ccc2OCc2ccccc2)S1,9%
16,COCCOC(=O)C1=C(C)NC(=O)CC1c1ccccc1Br (stereo not drawn),3%
17,CCOc1ccc(N(CC(=O)Nc2ccc(C)c(Cl)c2)S(C)(=O)=O)cc1,56% (active)
18,O=C1NC(=O)C(=Cc2cccn2-c2ccc(Cl)cc2)C(=O)N1,57% (active)
19,COC(=O)c1cccc(NC(=O)CC(=O)c2ccccc2)c1,0%
20,CS(=O)(=O)N1CCN(Cc2ccccc2Cl)CC1,0%
21,CCN1C(=O)/C(=C\c2cc(OC)ccc2O)SC1=S,24%
22,Cc1cccc(OCCOC(=O)Nc2cccc(Cl)c2)c1,44%
